Measured values: PubChem BioAssay (NCATS)

Assay: qHTS profiling of the MIPE4 collection as inhibitors of Plasmodium falciparum (DD2) proliferation (Rep 2) (AID 743346)
Conditions: P. falciparum Dd2 in erythrocytes, SYBR Green DNA, 72 h; at 28.5 µM unless noted
Summary of the method: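 Erythrocytes infected with P. falciparum (0.3% parasitemia, 2.5% hematocrit) incubated with compounds 72 h at 37 C, 5% CO2. Lysis with saponin/Triton buffer containing SYBR Green I, overnight at room temperature in the dark; DNA fluorescence (485/535 nm) normalised to 0.29 uM artemisinin and DMSO.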

SMILES	parasite growth, % of control (lower = inhibition)
CN(C)c1ccc2cc(C(=O)N[C@@H](CCCN=C(N)CCl)C(=O)NCc3ccccc3)ccc2c1	9.19%
Cc1cc(O)c2c(c1)C(=O)c1cccc(O)c1C2=O	121%
COc1cccc2c1C(=O)c1c(O)c3c(c(O)c1C2=O)C[C@@](O)(C(=O)CO)C[C@H]3O[C@H]1C[C@H](N)[C@H](O)[C@H](C)O1	5.25%
COC(=O)C1C2CC3c4[nH]c5cc(OC)ccc5c4CCN3CC2CC(OC(=O)c2cc(OC)c(OC)c(OC)c2)C1OC (stereo not given)	20%
Nc1ncn([C@@H]2O[C@H](CO)[C@@H](O)[C@@H]2O)c(=O)n1	92.3%
CCCCCCCN(CC)CCCC(O)c1ccc(NS(C)(=O)=O)cc1 (stereo not given)	72%
COc1cc(C)c(Sc2cnc(NC(=O)c3ccc(CNC(C)C(C)(C)C)cc3)s2)cc1C(=O)N1CCN(C(C)=O)CC1 (stereo not given)	17.2%
CC1=C(C(=O)Nc2cc3cn[nH]c3cc2F)C(c2ccc(Cl)cc2F)N=C(c2ccnc(Cl)c2)N1 (stereo not given)	21.1%
COc1cc(C=CC(=O)CC(=O)C=Cc2ccc(O)c(OC)c2)ccc1O	16.5% [at 57.5 µM]
COc1cc(C)c(C=CC(C)=CC=CC(C)=CC(=O)O)c(C)c1C	85.9%
c1ccc2c(Oc3nc(Nc4ccc(N5CCOCC5)cc4)c4ncn(C5CCCCC5)c4n3)cccc2c1	33.7%
O=C(O)CCCCCC(=O)NN=C1CCCC1	194%
C[C@]12CC[C@@H]3c4ccc(O)cc4CC[C@H]3[C@H]1CC[C@H]2O	74%
Nc1ccn(C2CO[C@H](CO)O2)c(=O)n1 (stereo not given in full)	89.7%
OC[C@@H](O)[C@@H](O)[C@H](O)[C@@H](O)CO	92%
C[C@H](O)[C@@H]1C(=O)N2C(C(=O)O)=C(S[C@@H]3CN[C@H](CNS(N)(=O)=O)C3)[C@@H](C)[C@@H]12	82.6%
O=C(C[C@@H]1CC=CCCC(=O)O[C@H](c2ccccc2)CNC1=O)NCc1ccc(Cl)cc1	65.3%
CCCCCCCCCCCCCCCC(=O)OC[C@@H](NC(=O)C(Cl)Cl)[C@H](O)c1ccc([N+](=O)[O-])cc1	135%
Cc1cnn(C)c1C(=O)Nc1cc(Nc2ccc3c(C=Cc4ccccn4)n[nH]c3c2)ccc1F	19.1%
CC(C(C)N1CC(=O)NC(=O)C1)N1CC(=O)NC(=O)C1 (stereo not given)	105%
